Assay outcomes: PubChem BioAssay, Sanford-Burnham Center for Chemical Genomics
MPTP inh: blocks calcium-induced mitochondrial swelling. 360,000 tested, 1.4% active. isolated mouse mitochondria, Ca2+ swelling absorbance, 30 min. AID 602449. inhibition, % at 10 µM;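 active = inhibition of 50% or more, scaled per plate between neutral and stimulator controls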;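 note: 0% = DMSO wells given calcium and 100% = 1 mM EGTA wells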
Mdm2-MdmX inh: disrupts the human Mdm2-MdmX interaction; SaOS-2 split-luciferase Mdm2/MdmX complementation, luminescence; inhibition, % at 8 µM; 330,000 tested, 3% active;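 active = inhibition of at least 50% at 8 µM in the primary screen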
Target sequence (O15151 whole entry, looked up): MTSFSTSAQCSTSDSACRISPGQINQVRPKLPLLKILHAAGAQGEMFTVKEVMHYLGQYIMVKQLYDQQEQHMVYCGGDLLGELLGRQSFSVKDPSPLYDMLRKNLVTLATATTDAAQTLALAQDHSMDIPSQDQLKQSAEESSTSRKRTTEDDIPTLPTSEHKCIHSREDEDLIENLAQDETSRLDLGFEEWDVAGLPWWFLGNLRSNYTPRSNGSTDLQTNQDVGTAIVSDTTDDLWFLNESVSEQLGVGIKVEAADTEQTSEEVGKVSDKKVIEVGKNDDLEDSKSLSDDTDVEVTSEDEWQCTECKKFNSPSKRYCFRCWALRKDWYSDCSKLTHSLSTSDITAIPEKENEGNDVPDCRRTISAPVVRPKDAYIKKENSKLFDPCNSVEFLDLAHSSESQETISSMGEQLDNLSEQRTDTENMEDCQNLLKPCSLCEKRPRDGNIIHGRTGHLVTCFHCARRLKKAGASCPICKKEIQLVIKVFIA
Target sequence (Q00987 whole entry, looked up): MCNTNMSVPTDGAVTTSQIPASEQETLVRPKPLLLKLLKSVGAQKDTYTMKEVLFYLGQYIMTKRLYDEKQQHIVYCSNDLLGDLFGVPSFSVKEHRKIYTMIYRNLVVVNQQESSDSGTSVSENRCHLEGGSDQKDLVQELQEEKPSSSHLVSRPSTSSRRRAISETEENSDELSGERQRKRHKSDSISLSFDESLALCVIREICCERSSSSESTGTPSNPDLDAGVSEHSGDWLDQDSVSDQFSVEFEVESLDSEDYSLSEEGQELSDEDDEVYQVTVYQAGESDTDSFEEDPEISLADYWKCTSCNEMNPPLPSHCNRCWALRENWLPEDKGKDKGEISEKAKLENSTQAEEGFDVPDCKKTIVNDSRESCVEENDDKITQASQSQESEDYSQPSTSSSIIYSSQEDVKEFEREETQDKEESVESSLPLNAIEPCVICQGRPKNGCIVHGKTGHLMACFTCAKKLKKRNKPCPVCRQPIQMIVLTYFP
tim10-1 inh: growth inhibitors of tim10-1 mutant yeast | S. cerevisiae tim10-1 ts strain growth, BacTiter-Glo, 24 h | inhibition, % at 20 µM | 330,000 tested, 2.2% active | AID 463190;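 active = inhibition of at least 40%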;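 note: mutant grown at 25 °C; 0% = DMSO wells with yeast and 100% = wells holding no yeast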
tim23-1 inh: inhibits growth of tim23-1 mutant yeast; S. cerevisiae tim23-1 growth, BacTiter-Glo luminescence, 24 h; inhibition, % at 20 µM; 330,000 tested, 1.3% active;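 active = growth inhibition of the mutant yeast at or above 50%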;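 note: temperature-sensitive mutant grown at 25 °C; plate controls were DMSO-treated mutant yeast for no effect and medium wells lacking yeast for full effect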
TIM10 inh: TIM10 yeast growth inhibition; AID 463195; inhibition, % at 10 µM; S. cerevisiae TIM10 strain growth, BacTiter-Glo luminescence, 24 h; 330,000 tested, 1.4% active;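 active = inhibition of 40% or more at the single tested concentration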;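 note: wild-type TIM10 isogenic control strain grown at permissive 25 °C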
MPTP counter: membrane potential counter-screen of mitochondrial pore inhibitors. shares compounds with MPTP inh. isolated mitochondria, Rhodamine 123 fluorescence. inhibition, % at 10 µM. 5,000 tested, 78% active. AID 624504; in the data active = inhibition above about 22%;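 note: 0% = DMSO vehicle and 100% = positive control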
MPTP swell DR: MPTP inhibition, dose response swelling confirmation; IC50, µM; shares compounds with MPTP inh; isolated mitochondria swelling, absorbance; 780 tested, 58% active; in the data active = IC50 below about 20 µM
MPTP counter DR: MPTP inhibitor counter-screen activity, dose response; shares compounds with MPTP inh; isolated mitochondria counterscreen, fluorescence read-out; IC50, µM; 780 tested, 49% active; AID 651564; in the data active = IC50 below about 80 µM
Active calls of the source: *; i = inactive; . = no result given. Rows were chosen to be rich in hits. Some 6.3% of all compounds tested hit in one or more screens of this group.

SMILES	MPTP inh	Mdm2-MdmX inh	tim10-1 inh	tim23-1 inh	TIM10 inh	MPTP counter	others
CC(C)(C)c1ccc(NC(=O)Nc2ccc(F)cc2)cc1	98.6*	-134.8	12.1	10.5	17.7	88.3*
CCCNC(=O)c1cc(C2CCCN(C(=O)c3ccc(OC)cc3)C2)on1 (configuration not stated)	0.9	.	.	.	.	.
Cc1ccc(NC(=O)C(C)Sc2nnc3n2CCCCC3)cc1S(=O)(=O)N1CCOCC1 (configuration not stated)	-0.6	.	.	.	.	.
Cc1cccc(C(=O)OCC(=O)N(C)c2ccccc2)c1C	0.6	11.4	22.0	49.6	5.3	.
Cc1ccc(C2C(C#N)=C(N)SC(N)=C2C#N)c(C)c1	52.6*	4.5	23.7	31.8	-2.3	63.7*
Fc1ccccc1-c1nc(NCc2ccco2)c2ccccc2n1	4.8	21.4	33.4	23.9	10.2	.
CCNc1nc(CN2CCCCC2)nc2scc(-c3ccccc3)c12	4.7	31.1	7.7	-12.1	13.7	.
COc1ccc(/C=N/NC(=O)c2cc(Br)ccc2O)cc1Cn1cc(Cl)cn1	67.6*	7.9	9.1	0.5	9.2	53.5*
Cc1[nH]c2ccccc2c1C(C[N+](=O)[O-])c1cccc(O)c1 (configuration not stated)	1.4	19.9	22.3	12.5	-1.2	.
Cc1cccc(NC(=O)c2nc[nH]c2C(=O)NC[C@H](C)O)c1	-0.5	.	.	.	.	.
Cc1ccc(S(=O)(=O)N2CCN(C(=O)N3CCCCC3)CC2)c(C)c1	0.1	.	.	.	.	.
CCOC(=O)c1c(NC(=O)CSc2ncnc3ccccc23)sc(C(C)=O)c1C	57.8*	48.4	5.6	10.6	11.2	4.4
Cc1ccccc1C1c2[nH]c3ccccc3c2C[C@H]2C(=O)N(C3CCN(Cc4ccccc4)CC3)CC(=O)N12 (some centres not stated)	0.5	18.8	2.8	2.0	3.4	.
COc1cccc(C(C)(O)c2nc(-c3ccc(N(C)C)cc3)cs2)c1 (configuration not stated)	98.6*	.	.	.	.	90.9*
Cc1c(NC(=O)c2cc3c(s2)-c2ccccc2OC3)cccc1[N+](=O)[O-]	63.7*	21.9	3.8	5.3	3.3	76.7*
CN(CCc1ccccc1)c1cc2c(c3c1ccn3C)C1CCC2C1 (configuration not stated)	1.4	.	.	.	.	.
O=C(/C=C/C(Cl)(Cl)Cl)Nc1ccc(Cl)cc1	96.0*	.	.	.	.	101.7*
Cc1ccc2c(c1)nnn2C1CCN(S(=O)(=O)c2cccc(S(=O)(=O)N(C)C)c2)CC1	87.5*	17.5	17.3	23.2	6.2	87.5*
O=C(NCC(=O)N1CCN(Cc2c(F)cccc2Cl)CC1)c1cccs1	-0.5	.	.	.	.	.
S=C(Nc1ccccn1)NC1CCCC1	1.1	3.1	33.0	20.2	23.7	.
CCOc1cc(CNCCc2ccc(S(N)(=O)=O)cc2)ccc1OCc1ccccc1	104.9*	.	.	.	.	40.6*
COC(=O)c1c(NC(=O)C2CCCCC2)sc2c1CCN(C(C)C)C2	54.8*	4.6	17.7	7.5	9.6	-5.3	MPTP swell DR=i;MPTP counter DR=>80
COc1ccc(Cl)cc1NC(=O)c1cccc([N+](=O)[O-])c1O	85.3*	.	.	.	.	96.0*
Cc1ccc(C2C(/C=C3/SC(=S)NC3=O)=C(c3cccs3)Oc3ccccc32)cc1 (configuration not stated)	98.8*	42.9	26.8	23.0	16.7	48.1*
COc1ccc(OC)c(-c2csc(NC(=O)CSc3ccc([N+](=O)[O-])cc3)n2)c1	55.6*	12.8	39.6	3.6	35.3	63.5*
SMILES	MPTP inh	Mdm2-MdmX inh	tim10-1 inh	tim23-1 inh	TIM10 inh	MPTP counter	others
O=C(Nc1ncccn1)c1cc([N+](=O)[O-])cc([N+](=O)[O-])c1	-3.1	-23.6	21.9	28.0	-13.9	.
Cc1ccc2oc3ccccc3c(=O)c2c1	0.1	.	.	.	.	.
CCCc1cc(=O)oc2cc(C)cc(O)c12	77.8*	20.6	-0.1	27.8	-34.5	77.9*
COc1ccc(C(NC(=O)C2CCN(CCOc3ccc(Cl)cc3)CC2)c2cccs2)cc1 (configuration not stated)	5.0	.	.	.	.	.
O=[N+]([O-])c1cc([N+](=O)[O-])c2cc(-c3cccnc3)[nH]c2c1	52.2*	-14.4	2.1	-6.2	2.3	55.9*
Nc1cc(=O)[nH]c(SCc2cccc3ccccc23)n1	-0.7	30.9	-7.6	29.1	11.3	.
Nc1nonc1N/N=C/c1c(O)ccc2ccccc12	55.5*	13.1	22.0	12.3	7.3	73.8*
COc1ccc(/C=C(\C#N)C(=O)N=CN(C)C)cc1	-0.2	1.7	19.8	13.7	8.0	.
COc1ccc(-c2cc(C(=O)N(C)CC(=O)Nc3cccc(F)c3)c3ccccc3n2)cc1OC	4.0	.	.	.	.	.
O=C(c1ccc2c(=O)n(C3CCCC3)c(=S)[nH]c2c1)N1CCCCCC1	89.2*	20.5	8.7	-39.6	0.4	79.1*
CN(C)C(CNC(=O)Cc1cccc(C(F)(F)F)c1)c1ccccc1 (configuration not stated)	0.1	-6.2	19.2	8.5	-10.7	.
CCOC(=O)C1(C)CCN1C(=O)c1cc(-c2ccc(Cl)cc2)oc1C (configuration not stated)	0.9	.	.	.	.	.
O=C(CSc1ncnc2c1oc1ccccc12)N1CCCc2ccccc21	79.1*	-13.1	35.7	31.2	-4.2	72.0*
CC(=O)Nc1cc2c3c(cccc3c1)-c1ccccc1-2	0.1	.	.	.	.	.
CCOC(=O)c1c(NC(=O)Cc2ccccc2)sc2c1CC(C)(C)NC2(C)C	70.6*	36.2	10.3	-10.8	6.9	-4.5	MPTP swell DR=i;MPTP counter DR=>80
COCc1cccc(-c2csc(C(NC(C)=O)c3cccc(OC)c3)n2)c1 (configuration not stated)	-0.6	.	.	.	.	.
Cc1occc(=O)c1OC(=O)Nc1ccc(Cl)c(Cl)c1	99.0*	.	.	.	.	78.2*
Cc1ccc(Cn2ncc3c(N4CCCC4)ncnc32)cc1	62.1*	9.4	23.2	17.1	8.5	1.1	MPTP swell DR=>100;MPTP counter DR=>80
COc1cccc2[nH]c3c(N4CCCCC4)ncnc3c12	-1.8	7.9	5.0	32.5	24.6	.
CCOC(=O)c1sc(NC(=O)Nc2ccc(F)cc2)nc1C	73.2*	-146.2	13.8	5.7	20.6	84.3*
CCOC(=O)c1sc(NC(=O)c2cccc(S(=O)(=O)N3c4ccccc4CC3C)c2)cc1C (configuration not stated)	55.6*	19.2	-0.8	0.5	-6.8	38.2*
